High-throughput results as filed in PubChem BioAssay.
An excerpt weighted towards active compounds, which were near 3% of everything screened.
SNCA expr inhib: reduces expression of the alpha-synuclein gene. HEK-293 SNCA-luciferase knock-in, luminescence, 24 h. Potency, µM (top dose mostly 57.2 µM), hits mostly inhibitors. 140,000 compounds, 0.17% hits. AID 1671194; also: nearly all actives have a fitted effect of over 45% in size
IP6K1 inh: blocks human inositol hexakisphosphate kinase 1; Q92551; IP6K1 kinase, ADP-Glo luminescence, 2 h; active compounds read low; activity change, % (series mostly up to about 58 µM); 140,000 compounds, 0.81% hits; in the data active = activity change below about -25%
Target sequence (Q92551 whole entry, looked up): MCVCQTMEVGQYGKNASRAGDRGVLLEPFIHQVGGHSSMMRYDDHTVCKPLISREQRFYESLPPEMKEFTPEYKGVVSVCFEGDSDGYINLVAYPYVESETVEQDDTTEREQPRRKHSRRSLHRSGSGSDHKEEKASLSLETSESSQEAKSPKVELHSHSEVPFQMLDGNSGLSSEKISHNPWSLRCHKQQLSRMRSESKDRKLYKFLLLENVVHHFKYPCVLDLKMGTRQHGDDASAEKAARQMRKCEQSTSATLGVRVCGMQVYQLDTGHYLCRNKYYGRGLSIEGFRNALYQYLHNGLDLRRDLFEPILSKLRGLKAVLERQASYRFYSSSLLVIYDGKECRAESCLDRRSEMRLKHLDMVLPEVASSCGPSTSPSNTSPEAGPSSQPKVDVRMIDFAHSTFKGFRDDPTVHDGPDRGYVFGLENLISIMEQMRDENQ
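ADP-Glo luminescence measures ADP made by human IP6K1 during a 2 h RT reaction with ATP/IP6 (mix at 1.3 mM/130 uM); top library doses 57.5 and 19.1 uM final.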
HEK293 viab: reduces viability of HEK-293 SNCA reporter cells; HEK-293-SNCA-luc viability, GF-AFC fluorescence, 24 h; Potency, µM (titrated, usually from 57.1 µM), usual class: cytotoxic; 150,000 compounds, 0.12% hits; AID 1671193; also: nearly all actives have a fitted effect of over 30% in size
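Cytotoxicity counterscreen: after 24 h compound treatment of genome-edited SNCA-luciferase HEK-293 cells, live-cell protease substrate GF-AFC read by fluorescence after 30 min; activity scaled between DMSO (0%) and medium-only (-100%), curves Hill-fitted.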
KDM5B inhibitor: KDM5B demethylase inhibition; Q9UGL1; KDM5B demethylase, FDH-coupled NADH fluorescence (FDH is formaldehyde dehydrogenase); Potency, µM (doses to about 57.7 µM), actives largely listed as inhibitors; 220,000 compounds, 2.6% hits; AID 1347165; also: nearly all actives have a fitted effect of over 70% in size
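Inhibition is measured as reduced NADH fluorescence generation from FDH coupling to formaldehyde release. Truncated KDM5BΔAP at 200 nM final acts on H3K4me3 peptide (12.5 µM in substrate mix) in pH 7.5 HEPES buffer with Tween-20, 30 min, room temperature.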
A number is an active result; n = inactive; u = inconclusive; x = no result shown; ! = not confirmed by another sample; [ ] = remark or other dose. Unless noted, calls follow the shape of the dose curve; as a rule, active = well fitted curve in the direction sought with a large enough effect; inconclusive = small, poorly fitted or top-dose-only effect, or another doubt; inactive = no such curve, though single readings can be large; an effect the other way counts as inactive or inconclusive.

SMILES	SNCA expr inhib	IP6K1 inh	HEK293 viab	KDM5B inhibitor
CN1CCN(c2cc(=O)c3ccnc(-c4ccccc4O)c3o2)CC1	n	n	n	u
COc1ccc(CC(=O)N2CCCC(N3C(=O)c4c(c(C)nn4-c4ccccc4)C3C(C)C)C2)cc1 (stereo not given)	x	n	x	x
COC(=O)CC1C(=O)NCCN1C(=O)c1n[nH]c2c1CCCC2 (stereo not given)	n	n	n	n
O=C(NCCc1noc(-c2ccccc2)n1)c1n[nH]c2c1CCCCCC2	n	n	n	x
CC(NC(=O)c1sc2ccccc2c1Cl)c1ccncc1 (stereo not given)	x	x	x	n
CC(C)c1noc(-c2cccn3c(CNC(=O)c4cc5ccccc5[nH]4)nnc23)n1	n	n	n	u
Cc1ccnc(NC(=O)C2c3ccccc3C(=O)N(CC(C)C)C23CCCC3)c1 (stereo not given)	n	n	n	22µM
Cn1cc(CN2CCN(c3cnccn3)CC2)c(-c2ccc(C3CCCCC3)cc2)n1	n	n	n	28µM
COc1cc2c(cc1OC)C(C[C@H]1CN(C(=O)c3ccc(C#N)cc3)CC[C@H]1CC(=O)O)=NCC2	n	n	n	n
COc1ccc(-c2cc(-c3ccc4c(c3)CNC4=O)cn3cncc23)cc1	n	n	n	22.4µM
CN1CCCCCC1C(=O)N1CCN(c2ccc(C#N)cn2)CC1 (stereo not given)	n	n	n	28µM
COc1ccc(-c2cn3cc(C(=O)N(C)C)nc3s2)cc1	n	n	n	x
CN1CCOc2c(C(=O)NCCc3cnc[nH]3)cc(-c3cccnc3)cc21	n	n	n	n
CCOc1ccc(C2Cn3nnc(-c4nc(-c5ccccc5OCC)no4)c3CO2)cc1 (stereo not given)	n	n	n	25µM
CNC(=O)c1ccc2cncn2c1	n	n	n	32µM
Cc1ccc(CC(=O)NC2CCN(c3nnc4cccc(C)n34)CC2)cc1	n	n	n	32µM
O=C(NCc1cc2n(n1)CCNC2)C1CCCN(c2ccccn2)C1 (stereo not given)	u	n	n	31.6µM
Cc1cn2nc(C(=O)NCCCc3ccccc3)cc2c(N2CCCC2)n1	n	n	n	25.1µM
CC[C@@H]1C(=O)N(C)c2cnc(Nc3ccc(C(=O)NC4CCC(N5CCN(CC6CC6)CC5)CC4)cc3OC)nc2N1C(C)C (stereo not given in full)	n	n	29.9µM!	x
CN1CCC(Cn2ccc3c(N4CCOCC4)nc(-c4ccc5cn[nH]c5c4)cc32)CC1	n	n	n	35µM
CO/N=C(/C(=O)N[C@@H]1C(=O)N2C(C(=O)OCOC(=O)C(C)(C)C)=C(C)CS[C@H]12)c1csc(N)n1	n	n	n	x
O=C(Nc1ccc(F)c(Cl)c1)c1cc2n(n1)CC(c1ccc3c(c1)OCO3)OC2 (stereo not given)	n	n	n	31.6µM
COCCN1Cc2ccc(NCc3ccccc3)nc2C(C)(C(=O)NC2CCOCC2)C1 (stereo not given)	n	n	n	11µM
CCOC(=O)c1cccc(NC(=O)C2=CC(C)(C)COc3ccc(OC)cc32)c1	x	n	x	x
O=C1NC(=NC2CCCC2)C2(CCCN(CC3CCCCC3)C2)N1c1cc(F)cc(F)c1 (stereo not given)	n	n	u	u
SMILES	SNCA expr inhib	IP6K1 inh	HEK293 viab	KDM5B inhibitor
CCCCS(=O)(=O)c1oc(-c2ccc(F)cc2)nc1S(=O)(=O)c1ccc(C)cc1	u	n	u	n
CCOc1ccccc1C(=O)NCc1nnc2ccc(-c3ccccc3)nn12	n	n	n	25.1µM
Cc1ccc(CSc2ncc(Cl)c(C(=O)Oc3ccccc3F)n2)cc1	n	n	n	u
CCc1cnn2c(NCc3ccc[n+]([O-])c3)cc(N3CCCC[C@@H]3CCO)nc12	0.061µM	x	u	x
COCCn1c(C)c(C)c(S(=O)(=O)c2ccc(F)cc2)c1NC(=O)c1cccs1	x	x	x	n
CCCOc1nccnc1NC1CCN(C(=O)c2ccncc2)CC1	n	n	n	28.2µM
Fc1ccc(CN2CCNc3cnc(-c4ccccc4)cc3C2)cc1F	u	n	u	35µM
COc1ccccc1-c1ccc(CN2CCC(N[S+](=O)([O-])c3ccc(C)cc3)C2)cc1 (stereo not given)	x	n	x	x
N#Cc1cc2c(=O)n(CCc3n[nH]c4c3CCCC4)ccc2[nH]c1=O	n	n	n	31.6µM
O=C1CCN(C(=O)c2ccsc2)CCCC(C(=O)N2CCN(c3ccccn3)CC2)CCN1 (stereo not given)	n	n	n	20µM
CONC(=O)C(Sc1ccccc1)c1ccccc1 (stereo not given)	x	x	x	n
Cc1ccc(Nc2ccnc(N3CCCC(C(=O)NCC(F)(F)F)C3)n2)cc1 (stereo not given)	n	n	n[12.5 µM]	x
CN1CCOc2c(C(=O)NCCc3cnc[nH]3)cc(-c3ccccc3F)cc21	n	n	n	32µM
O=C(NCc1nnc2ccc(-c3ccc(Cl)cc3)nn12)c1ccc(Cl)s1	n	n	n	5µM
COc1ccccc1-c1nnc([C@H]2CCN(CC3CCCCC3)C2)o1	n	n	n	35µM
COc1ccc(CCC(=O)N[C@@H]2CN(c3ncccn3)C[C@H]2CN(C)C)cc1	n	n	n	22µM
O=C(NCc1ccc2c(c1)CCN2C(=O)c1ccncc1)c1ccccc1Br	n	n	n	n
CCc1ccc(S(=O)(=O)N2CCC(OC3CCN(Cc4ccccc4)CC3)CC2)cc1	n	n	n	n
COc1ccc(CSc2nc3ncccc3[nH]2)cc1	n	n	n	n
COc1ccc(-c2cc(C(=O)NC3CC3)c3c(C4CCCN4)noc3n2)cc1 (stereo not given)	n	n	n	79.4µM
c1cnc2nc(-c3ccncc3)[nH]c2c1	n	n	n	32µM
O=C(NCc1ccc(C(F)(F)F)cc1)[C@@H]1Cc2nc[nH]c2CN1Cc1ccc([N+](=O)[O-])cc1	n	n	n	n
COc1ccc(Cl)cc1NC(=O)C1CCCN1C(=O)C12CC3CC(CC(C3)C1)C2 (stereo not given)	x	x	x	n
CN(C)CCNC(=O)c1nc2nc(-c3ccccc3)c(Nc3ccc(F)cc3)cc2n1C	n	n	u	u
CCN(Cc1cccc2cnccc12)CC1CCCN(CCc2cccc(F)c2)C1 (stereo not given)	u	n	u	n
O=C(NCc1ccccc1)C1(CCO)CCN(c2ncccn2)C1 (stereo not given)	n	n	n	28µM
Cc1ccc2oc([C@H]3CCN(Cc4cccc(Cl)c4)C3)nc2c1	n	n	n	u
Cc1noc(C)c1-c1cnc(Nc2ccc(F)cc2)c2c1CCO2	n	n	n	u
CCCN(C)Cc1ccc2c(c1)OCO2	x	x	x	n
